Data: PubChem BioAssay (NCATS)
Inconclusive results are not listed. A call without a number means that no potency is given here. Activity calls are given as the source filed them. Calls come from the whole dose curve; as a rule, active = well fitted curve in the direction sought with a large enough effect; inconclusive = small, poorly fitted or top-dose-only effect, or another doubt; inactive = no such curve, though single readings can be large; an effect the other way counts as inactive or inconclusive.

Each compound was assayed against Cellular tumor antigen p53 (Homo sapiens) (UniProt P04637) (assay: Primary qHTS for small molecule compounds that upregulate eGFP-tagged delta133p53alpha (in N-terminal) cells. (AID 2060322; note: nearly all actives have a fitted effect of over 75% in size; note: potency is the fitted concentration of half-maximal effect;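 for activation: cells pre-induced with doxycycline then dosed without doxycycline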)). Conditions: NCI-H358 eGFP-delta133p53alpha fluorescence, 24 h; activation: hits give high values.
Sequence of Cellular tumor antigen p53 (Homo sapiens) (P04637 whole entry, looked up): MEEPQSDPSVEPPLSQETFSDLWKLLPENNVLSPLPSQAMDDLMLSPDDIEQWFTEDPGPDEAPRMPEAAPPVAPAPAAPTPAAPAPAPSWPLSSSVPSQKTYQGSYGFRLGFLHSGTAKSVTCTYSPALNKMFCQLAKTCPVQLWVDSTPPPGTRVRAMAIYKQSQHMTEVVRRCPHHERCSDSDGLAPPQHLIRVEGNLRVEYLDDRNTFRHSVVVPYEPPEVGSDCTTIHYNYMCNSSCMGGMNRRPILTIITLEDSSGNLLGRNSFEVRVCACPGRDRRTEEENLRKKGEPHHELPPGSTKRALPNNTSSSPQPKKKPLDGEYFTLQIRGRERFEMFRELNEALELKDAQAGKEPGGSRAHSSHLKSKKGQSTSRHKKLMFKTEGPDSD
Summary of the method: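 NCI-H358 cells pre-induced 24 h with 10 ng/ml doxycycline for eGFP-delta133p53alpha, plated dox-free and exposed 24 h at 37C to titrated compounds. Fixed, Hoechst-stained; gated GFP peak intensity by laser scanning cytometry, normalized to DMSO (0%) and 57.5 uM 5-azacytidine (100%).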

Compound	activation	Potency
CC[C@@H]1/C=C/C=C/C[C@H](C)C(O)[C@](C)(O)C(=O)[C@H](C)C(O)[C@H](C)C(=O)[C@H](C)[C@@H](O)[C@H](C)/C=C/C(=O)O[C@H]2[C@@H](C)[C@@H](CC1)O[C@]1(O[C@H](C[C@H](C)O)[C@H](C)CC1=O)[C@@H]2C (stereo partly specified)	-12.2% (inactive)	
CN1[C@H]2C[C@H](OC(=O)[C@H](CO)c3ccccc3)C[C@@H]1[C@@H](O)C2	1.67% (inactive)	
C[C@@H]1CCC2[C@@H](C)C(=O)OC3O[C@@]4(C)CCC1[C@]32OO4 (stereo partly specified)	37.5% (inactive)	
C=C(C)[C@@H]1[C@H]2OC(=O)[C@H]1[C@]1(O)C[C@H]3O[C@]34C(=O)O[C@H]2[C@]14C	4.33% (inactive)	
CO[C@H]1C[C@H](O[C@H]2CC[C@]3(C=O)[C@H]4CC[C@]5(C)[C@@H](C6=CC(=O)OC6)CC[C@]5(O)[C@@H]4CC[C@]3(O)C2)O[C@H](C)[C@H]1O	-29.8% (inactive)	
CN1C[C@@H]2CN(c3ccc(-c4ccccc4)nn3)C[C@@H]2C1	14.3% (inactive)	
CC12CCC3C(CCC4(O)CC(O)CCC34C=O)C1(O)CCC2C1=CC(=O)OC1 (stereo unspecified)		10.7 µM (active)
CC(C)(C)NC[C@H](O)c1ccc(O)cc1Cl	-6.33% (inactive)	
CN(CC[C@H](N)CC(=O)N[C@H]1C=C[C@@H](n2ccc(N)nc2=O)O[C@@H]1C(=O)O)C(=N)N	7.14% (inactive)	
CN1C(=O)c2ccccc2NC(=O)[C@]12O[C@@H]2c1ccccc1	-0.763% (inactive)	
COc1cc(O)c2c(c1)/C=C/C[C@@H](O)[C@@H](O)C(=O)CCC[C@H](C)OC2=O	-12.2% (inactive)	
COC(=O)C1(C)CCC(O)C2(C)c3c(O)cc(C(C)C)cc3C(O)C(OC(C)=O)C12 (stereo unspecified)	-9.16% (inactive)	

What follows are compounds tested against Aldehyde dehydrogenase, mitochondrial (Homo sapiens) (UniProt P05091) (assay: qHTS for Inhibitors of the Aldehyde Dehydrogenase Family (ALDH2) Primary screen (AID 2061308; note: nearly all actives have a fitted effect of over 55% in size)). Conditions: ALDH2 enzyme inhibition qHTS, 1536-well; series mostly up to 56 µM.

Compound	Potency	activity change, negative = inhibition
COC1C=CC23c4cc5c(cc4COC2(O)CN(C)C3C1)OCO5 (stereo unspecified)	inactive	
CC(=O)O[C@@H]1[C@H]2CC[C@H]3[C@@](C)(O)[C@@H]4C[C@H](O)C(C)(C)[C@@]4(O)[C@H](O)C[C@@]13C[C@@]2(C)O	inactive	
C=C(C)C(=O)O[C@H]1[C@@H]2[C@H](C)C(=O)O[C@@H]2C[C@@H](C)[C@@H]2C=CC(=O)[C@]21C	inactive	
COc1cc(C(=O)O[C@H]2[C@@H]3C=CO[C@@H](O[C@@H]4O[C@H](CO)[C@@H](O)[C@H](O)[C@H]4O)[C@@H]3[C@@]3(CO)O[C@@H]23)ccc1O	inactive	
CC1C/C=C/C(O)C(O)CC/C=C/c2cc(O)cc(O)c2C(=O)O1 (stereo unspecified)	inactive	
CC(=O)O[C@@H]1[C@@H](O)[C@H]2O[C@@H]3C=C(C)[C@@H](O)C[C@]3(CO)[C@]1(C)[C@]21CO1	inactive	
CC(=O)C1CCC2C3CCC4C[C@@H](O)CCC4(C)C3CCC12C (stereo partly specified)	inactive	
CN1CCN(c2nc3ccccc3nc2Cl)CC1	inactive	
C[C@@H]1O[C@@H](O[C@H]2CC[C@@]3(C)C(CC[C@@H]4C3CC[C@]3(C)[C@@H](C5=CC(=O)OC5)CC[C@]43O)C2)[C@H](O)[C@H](O)[C@H]1O (stereo partly specified)	inactive	
CCC1CC2CN3CCc4c([nH]c5ccccc45)C(C(=O)OC)(C2)C13 (stereo unspecified)	inactive	
C[C@H]1O[C@@H](O[C@H]2[C@@H](O)C[C@H](O[C@H]3[C@@H](O)C[C@H](O[C@H]4CC[C@@]5(C)[C@H](CC[C@@H]6[C@@H]5CC[C@]5(C)[C@@H](C7=CC(=O)OC7)CC[C@]65O)C4)O[C@@H]3C)O[C@@H]2C)C[C@H](O)[C@@H]1O	inactive	
CCOP(=O)(OCC)Oc1ccc2c(C)cc(=O)oc2c1	inactive	
C[C@]12CC[C@H](OC3OC(CO)C(O)C(O)C3OC3OC(CO)C(O)C(O)C3O)C[C@@H]1CC[C@@H]1C2CC[C@]2(C)[C@@H](C3=CC(=O)OC3)CC[C@]12O (stereo partly specified)	inactive	
CC(=O)OC1CC(O)C(C)(C)C2CC(OC(C)=O)C3(C)C(CCC4(C)C(c5ccoc5)C(=O)C5OC543)C12C (stereo unspecified)	inactive	
CC1=CC2/C=C(\C)CCCC(O)/C=C/C(=O)OC23C(=O)NC(CC(C)C)C3C1C (stereo unspecified)	inactive	
N#CC(OC1OC(COC2OC(CO)C(O)C(O)C2O)C(O)C(O)C1O)c1ccccc1 (stereo unspecified)	inactive	
CC(O)(c1ccccc1)C(Cc1ccc(Cl)cc1)n1cncn1 (stereo unspecified)	inactive	
CC[C@@H]1C[C@H]2CC[C@H](O2)[C@H](C)C(=O)O[C@@H](C)C[C@@H]2CC[C@@H](O2)[C@@H](C)C(=O)O[C@H](C)C[C@H]2CC[C@H](O2)[C@H](C)C(=O)O[C@@H](C)C[C@@H]2CC[C@@H](O2)[C@@H](C)C(=O)O1	inactive	
C[C@H]1O[C@@H](n2cnc3c(N)ncnc32)C[C@@H]1O	inactive	
CO/C1=C\C(C)=C\[C@@H](C)[C@@H](O)[C@@H](C)C/C(C)=C/C=C/[C@H](OC)[C@@H]([C@@H](C)[C@@H](O)[C@H](C)[C@@]2(O)C[C@@H](O)[C@H](C)[C@@H](C(C)C)O2)OC1=O	inactive	

Compound	Potency	activity change, negative = inhibition
C=C(C)[C@@]12O[C@@H]1[C@@]1(C)C(=C[C@H]2O)CC[C@@H](O)[C@@H]1C	inactive	
C[C@H]1CCC[C@H](O)CCC/C=C/c2cc(O)cc(O)c2C(=O)O1	inactive	
CC[C@H]1C[C@@H]2CC[C@@H](O2)[C@@H](C)C(=O)O[C@H](CC)C[C@H]2CC[C@H](O2)[C@H](C)C(=O)O[C@@H](C)C[C@@H]2CC[C@@H](O2)[C@@H](C)C(=O)O[C@H](CC)C[C@H]2CC[C@H](O2)[C@H](C)C(=O)O1	inactive	
COCC1OC(=O)c2coc3c2C1(C)C1=C(C3=O)C2CCC(=O)C2(C)CC1O (stereo unspecified)	inactive	
COC(=O)C1(C)CCC(=O)C2(C)c3c(O)cc(C(C)C)cc3C(O)C(OC(C)=O)C12 (stereo unspecified)	inactive	
CCCCOC(=O)c1ccnc2cc(C(OCCN3CCCCC3)c3ccccc3Cl)sc12 (stereo unspecified)	inactive	
COC1CC(O[C@H]2CC[C@@]3(C)C(=CCC4C3C(O)[C@@H](O)[C@]3(C)[C@@H](C(C)=O)CC[C@]43O)C2)OC(C)C1OC1CC(OC)C(OC2OC(C)C(O)C(O)C2O)C(C)O1 (stereo partly specified)	inactive	
CC[C@@H]1/C=C/C=C/C[C@H](C)C(O)[C@](C)(O)C(=O)[C@H](C)C(O)[C@H](C)C(=O)[C@H](C)[C@@H](O)[C@H](C)/C=C/C(=O)O[C@H]2[C@@H](C)[C@@H](CC1)O[C@]1(O[C@H](C[C@H](C)O)[C@H](C)CC1=O)[C@@H]2C (stereo partly specified)	inactive	
CN1[C@H]2C[C@H](OC(=O)[C@H](CO)c3ccccc3)C[C@@H]1[C@@H](O)C2	inactive	
C[C@@H]1CCC2[C@@H](C)C(=O)OC3O[C@@]4(C)CCC1[C@]32OO4 (stereo partly specified)	inactive	
C=C(C)[C@@H]1[C@H]2OC(=O)[C@H]1[C@]1(O)C[C@H]3O[C@]34C(=O)O[C@H]2[C@]14C	inactive	
CO[C@H]1C[C@H](O[C@H]2CC[C@]3(C=O)[C@H]4CC[C@]5(C)[C@@H](C6=CC(=O)OC6)CC[C@]5(O)[C@@H]4CC[C@]3(O)C2)O[C@H](C)[C@H]1O	inactive	
CN1C[C@@H]2CN(c3ccc(-c4ccccc4)nn3)C[C@@H]2C1	inactive	
CC12CCC3C(CCC4(O)CC(O)CCC34C=O)C1(O)CCC2C1=CC(=O)OC1 (stereo unspecified)	inactive	
CC(C)(C)NC[C@H](O)c1ccc(O)cc1Cl	inactive	
CN(CC[C@H](N)CC(=O)N[C@H]1C=C[C@@H](n2ccc(N)nc2=O)O[C@@H]1C(=O)O)C(=N)N		-3.48% [at 11.2 µM] (inactive)
CN1C(=O)c2ccccc2NC(=O)[C@]12O[C@@H]2c1ccccc1	inactive	
COc1cc(O)c2c(c1)/C=C/C[C@@H](O)[C@@H](O)C(=O)CCC[C@H](C)OC2=O	inactive	
COC(=O)C1(C)CCC(O)C2(C)c3c(O)cc(C(C)C)cc3C(O)C(OC(C)=O)C12 (stereo unspecified)	inactive	
